High-throughput results deposited in PubChem by National Center for Advancing Translational Sciences (NCATS).
TDP1 inh: TDP1 (human) enzyme inhibition | 0.28% of 350,000 active | Potency, µM (doses to about 130 µM), hits mostly inhibitors | Q9NUW8 | recombinant TDP1, AlphaScreen DNA substrate cleavage; further: nearly all actives have a fitted effect of over 40% in size
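Here, a 5' biotin and 3' phosphotyrosine-FITC DNA oligonucleotide reports Tdp1 activity: intact substrate bridges AlphaScreen beads, while cleavage leaves a 3' phosphate and drops signal. All incubations at room temperature.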
TDP1 cell noCPT: qHTS for Inhibitors of human tyrosyl-DNA phosphodiesterase 1 (TDP1): qHTS in cells in absence of CPT. DT40 Tdp1-/- hTDP1 cells, no CPT, ATP luminescence, 48 h. Potency, µM (highest dose often 46.2 µM), usual class: inhibitors. 15% of 420,000 active; further: nearly all actives have a fitted effect of over 55% in size
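Growth of hTDP1-complemented DT40 Tdp1-knockout cells is measured by ATP luminescence after at least 48 hr compound exposure at 37 °C, with DMSO substituting for the 20 nM CPT used in the parallel screen.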
IL-1B inflam inh: inhibitors of inflammasome signaling (IL-1 beta secretion) | activity change, % at 57.5 µM | 4.7% of 360,000 active | AID 743279 | THP-1 LPS/ATP IL-1B secretion, AlphaLISA, 16 h; hits give low values; in the data active means activity change below about -50%; inconclusive means mostly about -30% to -49%
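Secreted IL-1B measured by AlphaLISA bead assay after 16 h compound exposure of THP-1 cells; compounds (final up to 57.5 uM) added 1 h before LPS (250 ng/mL) and ATP (1.25 mM) stimulation; lower signal means less secretion.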
TDP1 cell CPT: growth inhibition of DT40 Tdp1-/-;hTDP1 cells with camptothecin (screen for TDP1 inhibitors); 12% of 420,000 active; chicken DT40 Tdp1-/-;hTDP1 cells + 20 nM CPT, ATP luminescence, 48 h; Potency, µM (series often up to 46.2 µM), actives largely listed as inhibitors; further: nearly all actives have a fitted effect of over 55% in size
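Cell growth measured by CellTiter-Glo luminescence after a minimum 48 h, 37 C compound exposure with 20 nM CPT in Tdp1-knockout DT40 cells stably expressing hTDP1, seeded 400/well; qHTS titration format.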
Six1-Eya2 inh: blocks human Six1 binding to Eya2 | Q15475+O00167 | AlphaScreen GST-Six1/His-Eya2 binding, biochemical; hits give low values | activity change, % (no concentration beside the values) | 0.56% of 360,000 active | AID 651725; in the data active means activity change below about -65%; inconclusive means mostly about -30% to -63%
Target sequence (O00167 whole entry, looked up): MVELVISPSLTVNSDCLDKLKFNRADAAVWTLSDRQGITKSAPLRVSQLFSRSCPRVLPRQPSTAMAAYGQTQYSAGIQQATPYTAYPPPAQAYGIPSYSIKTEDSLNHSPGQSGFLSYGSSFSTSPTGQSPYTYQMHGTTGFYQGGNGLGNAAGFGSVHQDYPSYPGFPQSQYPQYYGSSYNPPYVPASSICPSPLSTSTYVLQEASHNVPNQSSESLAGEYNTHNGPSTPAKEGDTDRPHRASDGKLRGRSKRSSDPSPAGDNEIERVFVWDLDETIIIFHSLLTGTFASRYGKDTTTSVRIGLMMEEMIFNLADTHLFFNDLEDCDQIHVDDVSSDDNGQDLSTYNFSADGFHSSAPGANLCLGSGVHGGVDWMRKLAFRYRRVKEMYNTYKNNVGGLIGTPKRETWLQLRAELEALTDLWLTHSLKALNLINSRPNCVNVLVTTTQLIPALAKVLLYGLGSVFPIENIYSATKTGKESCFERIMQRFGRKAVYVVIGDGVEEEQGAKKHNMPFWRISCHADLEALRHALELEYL
Target sequence (Q15475 whole entry, looked up): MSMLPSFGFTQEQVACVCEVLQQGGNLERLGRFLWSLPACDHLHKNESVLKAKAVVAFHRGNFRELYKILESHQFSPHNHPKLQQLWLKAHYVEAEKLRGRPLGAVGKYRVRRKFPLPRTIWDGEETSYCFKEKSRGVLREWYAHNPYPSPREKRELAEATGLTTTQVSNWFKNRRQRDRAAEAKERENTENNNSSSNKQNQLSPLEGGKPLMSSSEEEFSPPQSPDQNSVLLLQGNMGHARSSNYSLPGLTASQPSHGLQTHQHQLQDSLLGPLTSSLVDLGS
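GST-Six1 + His-Eya2 (5X stock: 250/500 nM); Tris pH 8.0, 300 mM NaCl, 0.05% BSA, 0.02% Tween 20; GSH donor/Ni acceptor beads; 1 h 37 °C dark; AlphaScreen readout.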
CtBP-E1A blk: CtBP/E1A binding inhibition. activity change, % (no concentration beside the values). 0.49% of 340,000 active. AlphaScreen GST-E1A/His-CtBP binding, 1536-well; hits give low values. AID 651724; in the data active means activity change below about -65%; inconclusive means mostly about -30% to -63%
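Protein mix (5X: 125 nM each GST-E1A, His-CtBP) was incubated with pinned compound 2 h at 37 deg C in dark, in 50 mM Tris pH 8.0 buffer with 300 mM NaCl. Glutathione donor and nickel acceptor beads followed; AlphaScreen signal read after 1 h.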
A number is an active result; 0 = inactive; ? = inconclusive; - = not tested or not shown. A selection: hits, their analogues and other compounds. The true share with any hit is near 18%. Unless noted, the call rests on the fitted dose curve; in most records, active means well fitted curve in the direction sought with a large enough effect; inconclusive means small, poorly fitted or top-dose-only effect, or another doubt; inactive means no such curve, though single readings can be large; an effect the other way counts as inactive or inconclusive.

SMILES	TDP1 inh	TDP1 cell noCPT	IL-1B inflam inh	TDP1 cell CPT	Six1-Eya2 inh	CtBP-E1A blk
CCOc1ccc2nc(N=NC3=C(O)CC(C)(C)CC3=O)sc2c1	0	4.1µM	0	3.7µM	0	0
O=C(NCN1C(=O)C2C3C=CC(C3)C2C1=O)Nc1ccccc1O (stereo not given)	-	0	0	0	0	0
COc1ccc(S(=O)(=O)CCC(=O)NCCc2ccc(S(N)(=O)=O)cc2)cc1	0	0	0	0	0	0
CCn1c(=O)c2cc(C(=O)NCCCN3CCN(c4ccc(F)cc4)CC3)sc2c2ccccc21	0	6.51µM	-	18.4µM	-	-
COc1cccc(NS(=O)(=O)c2ccc3[nH]cc(C(=O)NC4CCCCC4)c(=O)c3c2)c1	0	18µM	-	18µM	-	-
Cc1cccc(CNC(=O)c2ccc3nc(-c4ccccc4)c(-c4ccccc4)nc3c2)c1	0	?	-	20.6µM	-	-
CC(=O)c1cnc(-c2cccc(Cl)c2)s1	0	0	0	0	0	0
CS(=O)(=O)N1CCC(C(=O)N2CCN(c3cccc(Cl)c3)CC2)CC1	0	0	0	0	0	0
CCOc1ccc(NC(=S)Nc2ccccc2C2CC2)cc1	0	4.1µM	0	5.8µM	0	0
CCCn1c(=N)c(C(=O)NC2CCCC2)cc2c(=O)n3cccc(C)c3nc21	0	12µM	0	?	0	0
O=C(NCc1ccc2c(c1)OCO2)c1ccco1	0	0	0	0	0	0
CC(=O)c1ccc(N2C(=O)N(Cc3cccc(C(F)(F)F)c3)c3ccccc3S2(=O)=O)cc1	0	15µM	-	16µM	-	-
COc1ccc(CCNC(=O)CSCc2c(F)cccc2Cl)cc1OC	0	?	0	?	0	0
O=C(NNC(=S)NC(=O)c1ccco1)c1ccc(F)cc1	-	?	0	?	0	0
NS(=O)(=O)c1ccc(CCNS(=O)(=O)c2cccs2)cc1	0	0	0	0	0	0
CC(=O)Nc1ccccc1C(=O)N1CC2(C)CC1CC(C)(C)C2 (stereo not given)	0	0	0	0	0	0
Cc1nc([N+](=O)[O-])c(Br)n1CC(=O)c1ccc(Br)cc1	0	8.2µM	-84.0	7.31µM	0	0
c1ccc(-c2csc(Nc3cccnc3)n2)cc1	0	?	?	0	0	0
O=C1NC(=S)S/C1=C/c1ccc(OC(=O)c2ccco2)cc1	50.1µM	0	?	?	0	0
COc1ccc2[nH]c3c(=O)n(CCCCC(=O)N4CCCC4)c(=S)[nH]c3c2c1	0	0	0	?	0	0
O=C(C1CCCN(S(=O)(=O)c2ccc(F)cc2)C1)N1CCCC1 (stereo not given)	0	0	0	0	0	0
Nc1[nH]c(C(=O)c2ccccc2)c(-c2ccc(Cl)cc2)c1C(=O)NCCc1c[nH]c2ccccc12	-	?	0	?	0	0
CCc1ccc(NC(=O)Nc2cn(C)c(=O)c3ccccc23)cc1	0	21µM	-	21µM	-	-
COc1ccc(N2CCN(C(c3ccc(C)cc3)c3nnnn3C(C)(C)C)CC2)cc1 (stereo not given)	-	14µM	-	?	-	-
CC(C)CN(C(=O)c1cc([N+](=O)[O-])cc([N+](=O)[O-])c1)C1CCS(=O)(=O)C1 (stereo not given)	-	0	0	0	0	0
SMILES	TDP1 inh	TDP1 cell noCPT	IL-1B inflam inh	TDP1 cell CPT	Six1-Eya2 inh	CtBP-E1A blk
CN(C)S(=O)(=O)c1ccc(NC(=O)c2ccc(Br)o2)cc1	0	0	0	0	0	0
Cc1cccc(C)c1NC(=O)CN(C)C(=O)c1cccc(S(=O)(=O)N2CCN(C)CC2)c1	0	?	0	?	0	0
CC(C)C[C@H]1CN=C(Nc2ccccc2)N1CCCC1CCCCC1	-	18µM	-63	?	0	0
COc1ccc(C(O)c2ncc(-c3ccccc3OC)[nH]2)cc1 (stereo not given)	-	0	0	?	0	0
CC(=O)O[C@H]1[C@@H](O)[C@H](O)[C@H](Oc2c(O)c(C)c3c4c2[C@@H](C)CC[C@@H]4[C@@H](C)C[C@H]3C=C(C)C)O[C@H]1C	0	18µM	0	?	0	0
CCCc1c(C(=O)N/N=C(\C)c2ccc(CC(C)C)cc2)nnn1-c1nonc1N	-	6.5µM	0	12µM	0	0
O=C(c1ccco1)N1CCN(C(=S)Nc2ccc(F)c(Cl)c2)CC1	0	0	0	0	0	0
COc1cc(CNC2CCCCCC2)cc(OC)c1OC	0	0	0	0	0	0
Cc1ccc(-c2nc(CS(=O)(=O)CC(=O)NC3CC3)c(C)o2)cc1	0	0	0	0	0	-
COc1ccc(OC)c(NS(=O)(=O)c2ccc3c(c2)CCC(=O)N3)c1	0	0	0	0	0	0
N#CC1=C2SCC(O)(c3ccccc3)N2C(=O)CC1c1cccs1 (stereo not given)	0	1.03µM	?	1.16µM	0	0
Cc1ccccc1C(=O)NC(=S)NC1CCSC1=O (stereo not given)	0	0	0	0	0	0
O=C(c1cccc(S(=O)(=O)NCc2ccccc2)c1)N1CCN(c2ccccc2)CC1	0	5.17µM	0	6.51µM	0	0
O=C(O)c1cccc(Nc2nc(N3CCOCC3)nc(N3CCOCC3)n2)c1	0	0	0	?	0	0
